The list is not random: actives were taken first. Their share in the collection is about 3.2%.
14-3-3 Bad inh – disrupts binding of bovine 14-3-3 zeta to phospho-Bad peptide; actives 0.71% (n = 220,000); TR-FRET 14-3-3zeta/Dy647-pBad peptide displacement, 1 h; inhibition, % at 21.7 µM;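 active = inhibition above about 70%, limit read from the data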
Target sequence (P63103 whole entry, looked up): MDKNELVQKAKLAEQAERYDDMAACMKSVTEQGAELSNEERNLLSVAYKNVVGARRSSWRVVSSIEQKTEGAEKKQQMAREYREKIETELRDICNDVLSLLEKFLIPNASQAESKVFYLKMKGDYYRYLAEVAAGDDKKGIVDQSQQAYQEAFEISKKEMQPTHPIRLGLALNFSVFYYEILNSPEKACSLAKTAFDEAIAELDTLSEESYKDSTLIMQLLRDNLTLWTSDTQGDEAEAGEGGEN
Mcl-1 Bim block – inhibitors of Bim-Mcl-1 interaction, human; AID 1009; inhibition, % at 10 µM; actives 0.1% (n = 190,000); Bead-based flow cytometry, Bim peptide-Mcl-1 binding; Q07820; in the data active = inhibition above about 40%
Target sequence (Q07820 whole entry, looked up): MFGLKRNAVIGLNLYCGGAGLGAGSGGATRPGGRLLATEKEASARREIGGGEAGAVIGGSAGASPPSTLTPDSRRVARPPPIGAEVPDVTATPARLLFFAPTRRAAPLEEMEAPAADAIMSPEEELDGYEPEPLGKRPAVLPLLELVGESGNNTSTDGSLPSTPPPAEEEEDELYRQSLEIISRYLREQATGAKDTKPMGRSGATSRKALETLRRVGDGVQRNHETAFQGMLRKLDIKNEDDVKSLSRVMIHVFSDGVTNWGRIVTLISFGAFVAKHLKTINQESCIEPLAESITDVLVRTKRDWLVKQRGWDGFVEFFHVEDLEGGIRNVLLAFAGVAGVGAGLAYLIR
p47phox inh – p47phox (human) inhibition | P14598 | p47phox/p22phox peptide binding, fluorescence polarization, 2 h | inhibition, % at 24.7 µM | actives 0.53% (n = 220,000) | AID 1274;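 active = inhibition above about 30%, limit read from the data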
Mcl1-Noxa inh – Mcl-1/Noxa interaction inhibition | TR-FRET Mcl-1/Noxa peptide binding, 2 h | inhibition, % at 21.7 µM | actives 1.5% (n = 220,000);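 active = compounds that cut the protein-peptide binding signal by more than 50% relative to plate controls in a single-dose test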;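 also: His-tagged Mcl-1 with rhodamine Noxa BH3 peptide and terbium anti-His antibody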
Mcl1-Bid inh – Mcl-1/Bid interaction inhibition; Q07820; TR-FRET Mcl-1/Bid-Dy647 peptide binding, 1536-well; inhibition, % at 21.7 µM; actives 0.97% (n = 220,000); AID 1021;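 active = compounds that cut the binding signal by more than half at the single screening dose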;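 also: His-tagged Mcl-1 with europium anti-His antibody binding Bid BH3 peptide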
Numbers stand for hits; 0 = inactive; - = no result shown; [ ] = remark or other dose.

SMILES | 14-3-3 Bad inh | Mcl-1 Bim block | p47phox inh | Mcl1-Noxa inh | Mcl1-Bid inh
CCOC(=O)c1cc(-c2cccc([N+](=O)[O-])c2)n[nH]1 | 81 | 0 | 0 | 0 | 0
CCc1nc(C)ccc1OCC(=O)NCCCN(C)C | 0 | 0 | 0 | 0 | 55
CC(=O)N1c2c(cc(Br)cc2S(=O)(=O)N2CCN(c3ccccn3)CC2)CC1C (centres undefined) | 88 | 0 | 0 | 0 | 0
CCSc1nc2ccccc2n1CC(N)=O | 0 | 0 | 0 | 0 | 0
CC(C)COc1ccc(C(=O)CCN2CCCCC2)cc1 | 79 | 0 | 0 | 0 | 0
CC[C@H](C)NC(=O)c1ccc(Cn2c(=S)[nH]c3c([nH]c4ccc(OC)cc43)c2=O)cc1 | 0 | 0 | 0 | 76.0 | 0
Cc1ccc(OCCSc2cc(C)nc(N)n2)cc1 | 0 | 0 | 0 | 0 | 0
COC(=O)c1ccc(CN2CCN(CCc3ccccc3)C(CCO)C2)cc1 (centres undefined) | 0 | 0 | 0 | 0 | 0
O=c1cc2c(=O)oc3cc(O)c(O)oc3c2c(O)c1O | 89 | - | 0 | 89 | 0
CCOC(=O)CSC1=NC(=O)/C(=C/c2ccc(Br)cc2)S1 | 0 | 0 | 0 | 0 | 0
CCN(CC)c1ccc(NC(=O)c2cccc(C)c2OC)c(C)c1 | 0 | 0 | 0 | 62 | 0
O=C(O)c1ccc(-n2ncc3c2/C(=C/c2cccc([N+](=O)[O-])c2)CC3)cc1 | 0 | - | 0 | 0 | 0
O=C(Nc1cccc(Cl)c1)c1cccc(Oc2ccc([N+](=O)[O-])cc2Cl)c1 | 0 | 0 | 0 | 0 | 0
COC(=O)C1C(c2ccc(OC)cc2)C(C(=O)OC)S(=O)(=O)C(CCN2CCCCC2)S1(=O)=O (centres undefined) | 0 | 0 | 0 | 0 | 0
O=c1cc(CN2CCN(c3ccc(O)cc3)CC2)nc2scc(-c3ccccc3)n12 | 0 | 0 | 0 | 67 | 0
O=C(c1cccc(N2C(=O)C3C4C=CC(C4)C3C2=O)c1)N1CCCCCC1 (centres undefined) | 77 | 0 | 0 | 0 | 0
CN1C(=S)N(c2cccnc2)C(=O)/C1=C\c1ccc(N(C)C)cc1 | 79 | 0 | 86 | 0 | 83
COc1ccc(C(=O)Nc2cc(OC)c(NC(=O)c3ccco3)cc2OC)cc1 | 0 | 0 | 63.4 | 0 | 0
COC(=O)c1ccc2c(=O)n(CCCCCC(=O)NCc3ccc4c(c3)OCO4)c(=O)[nH]c2c1 | 0 | 0 | 0 | 0 | 56
CCSc1nc2ccccc2n1C(=O)/C=C\c1ccc(OC)c(OC)c1 | 0 | 0 | 0 | 62.0 | 0
CN1CCc2c(sc3c2C(=O)NC(c2cccc(OC(=O)c4cccs4)c2)N3)C1 (centres undefined) | 0 | 0 | 0 | 58 | 0
CCCCNC(=O)/C(C#N)=C/c1ccc(F)cc1F | 0 | 0 | 0 | 0 | 0
COc1ccc(OC)c(NC(=O)CCN2CCCC(C)C2)c1 (centres undefined) | 0 | 0 | 0 | 0 | 51
CCN(CC)c1ccc(NC(=O)OC)cc1 | 0 | 0 | 0 | 68.5 | 0
CCCOc1ccc(N)cc1N | 92[fluorescence artefact?] | 0 | 0 | 76 | 0
SMILES | 14-3-3 Bad inh | Mcl-1 Bim block | p47phox inh | Mcl1-Noxa inh | Mcl1-Bid inh
O=C(Nc1ccc(N2CCOCC2)cc1)c1cnsn1 | 0 | 0 | 0 | 0 | 0
O=C(NNC(=O)c1ccccc1O)c1ccc(Cl)cc1 | 0 | 0 | 0 | 0 | 0
Cc1onc(-c2c(Cl)cccc2Cl)c1C(N)=S | 0 | 0 | 0 | 0 | 50.9
Cc1cc(C)nc(NC(=O)c2c(-c3c(Cl)cccc3Cl)noc2C)n1 | 0 | 0 | 0 | 0 | 0
Cc1ccc2oc(Nc3nc(-c4ccccc4)cc(=O)[nH]3)nc2c1 | 87.9 | 0 | 45.3 | 0 | 0
CCOC(=O)c1c(NC(=S)NC(C)=O)sc(C)c1C | 0 | 0 | 0 | 0 | 0
O=C(c1ccco1)c1coc2c1cc(O)c1ccccc12 | 0 | 0 | 0 | 0 | 0
CCN(CC)S(=O)(=O)c1ccc(C)c(NC(=O)COC(=O)c2ccc(C)c(S(=O)(=O)N3CCOCC3)c2)c1 | 0 | 0 | 0 | 0 | 0
CC(=O)N1CCc2cc(S(=O)(=O)NC(Cc3ccccc3)C(=O)NC3CCCCCC3)ccc21 (centres undefined) | 0 | 0 | 0 | 103 | 99
CN(C)NC(=S)NC1CCS(=O)(=O)C1 (centres undefined) | 0 | - | 0 | 0 | 0
COc1ccccc1CNC(=O)COC(=O)c1cc(C)oc1C | 0 | 0 | 0 | 0 | 0
CCOC(=O)N1CCN(C(=O)CSCC(=O)Nc2nc(-c3ccc(-c4ccccc4)cc3)cs2)CC1 | 0 | 0 | 61.8 | 0 | 0
COc1ccc2nc(-c3ccco3)c(-c3ccco3)nc2c1 | 0 | 0 | 0 | 101 | 0
CCN1C(=O)/C(=C2\SC(=S)N(CC3CCCO3)C2=O)c2ccccc21 (centres undefined) | 0 | 0 | 0 | 0 | 0
Nc1ccc2nc(CN3CCOCC3)[nH]c2c1 | 91 | 0 | 0 | 0 | 0
COc1cc(CNc2ccccc2SC)ccc1O | 76.9 | 0 | 0 | 0 | 0
CCOC(=O)C1CCN(c2c(Nc3ccc(C)c(C)c3)c(=O)c2=O)CC1 | 0 | - | 0 | 0 | 0
COC(=O)c1nnn(-c2nonc2N)c1CSc1nnc(N)s1 | 0 | 0 | 0 | 0 | 0
CCOC(=O)c1nc(C)sc1-c1ccnn1S(=O)(=O)c1cccc(Cl)c1 | 0 | - | 0 | 0 | 0
O=C(c1cc(-c2ccccc2)n[nH]1)N1CCc2c([nH]c3ccccc23)C1c1ccccn1 (centres undefined) | 0 | 0 | 0 | 0 | 0
CC(=O)c1sccc1NC(=O)CC(C)(C)CC(=O)O | 0 | - | 0 | 0 | 0
CC(C)N1C(=O)CC2(CC[N+](C)(CCOC(=O)C(c3ccccc3)c3ccccc3)CC2)C1=O (centres undefined) | 77[fluorescence artefact?] | 0 | 0 | 0 | 0
O=C(c1ccco1)N1CCN(C(=O)c2cc(-c3ccccn3)nc3ccccc23)CC1 | - | 0 | - | - | -
COc1ccc(CCn2c(-c3ccc(OC)cc3)nc3c(c(=O)c4ccccc4n3C)c2=O)cc1 | 0 | - | 0 | 0 | 0
C#Cc1ccc([C@H]2C=C(C(=O)O)O[C@@H](OCc3ccc(CO)cc3)C2)cc1 | 0 | 0 | - | 0 | 51
SMILES | 14-3-3 Bad inh | Mcl-1 Bim block | p47phox inh | Mcl1-Noxa inh | Mcl1-Bid inh
COc1ccc(CN2CCN(C(=O)c3cccs3)CC2)cc1Br | 78 | 0 | 0 | 0 | 0
COc1ccc(NC(=O)CN(C)CC(=O)Nc2cccc(S(=O)(=O)N(C)c3ccccc3)c2)cc1 | 0 | 0 | 0 | 0 | 0
COc1ccc(NC(=O)COC(=O)Cn2nnc3ccccc32)cc1 | 0 | 0 | - | 0 | 0
O=[N+]([O-])c1ccc2c(c1)N([O-])C1(CCCCC1)[N+]2=O | 0 | - | 0 | 83.2 | 0
Cc1nc2cc(NC(=O)N3CCN(c4ccccn4)CC3)ccc2o1 | 0 | 0 | 0 | 0 | 0
COc1cccc(OC)c1C(=O)N1CCN(Cc2ccc3c(c2)OCO3)CC1 | 97[fluorescence artefact?] | 0 | 0 | 0 | 0
COC(=O)c1ccc(N)cc1O | 0 | 0 | 0 | 0 | 0
Cc1cc(C)c(C)c(OCCCn2ccnc2)c1 | 0 | 0 | 0 | 0 | 0
CSc1nc(N(CCO)CCO)c2sc3nc(-c4ccco4)c4c(c3c2n1)CCC4 | 0 | 0 | 0 | 106.7 | 80.0
CCCN1C(=O)/C(=C\c2nc3ccccc3c(=O)[nH]2)c2ccccc21 | 0 | 0 | 0 | 0 | 51
CN(CC(=O)NCCc1ccc(F)cc1)Cc1cccc(Cl)c1 | 0 | 0 | 0 | 0 | 0
